Results taken from PubChem BioAssay.

Tested on: not listed separately
Test: NFkB reporter suppression in cystic fibrosis bronchial cells – cell-based, uHTS hits, panel, cytotoxicity readout, dose response (AID 624344)
Conditions: CF bronchial epithelial cells, PAF-induced NFkB reporter inhibition, with PAF, run 1; at 79 µM (top of the series) unless noted; in the data active means activity above about 50%; inactive means the rest

| SMILES | inhibition [%] |
| --- | --- |
| CC(=O)Nc1ccc(-c2ccnc3c2CC(C(=O)NCc2ccco2)O3)cc1 (configuration not stated) | 70 |
| NC(=S)N1OC[C@@H]2COc3ccc4ccccc4c3[C@@H]21 | 114 |
| C=CC[C@@H](CC(=O)N[C@H](CO)Cc1ccccc1)C(=O)NC[C@H](OC(=O)[C@@H](CC=C)Cc1ccc(F)cc1)c1ccccc1 | 101 |
| CCN1CCN(Cc2ccc(NC(=O)c3ccc(C)c(NC(=O)N4CCNC4=O)c3)cc2C(F)(F)F)CC1 | 103 |
| Nc1nccc(SCc2ccc(Cl)cc2Cl)n1 | 72.7 |
| O=C(CC12CC3CC(CC(C3)C1)C2)Nc1nncs1 | 105 |
| Nc1ncc([N+](=O)[O-])c(N2CCCCCC2)n1 | 115 |
| O=C(Nc1ccccc1)Nc1ncc([N+](=O)[O-])s1 | 108 |
| COc1cccc(-c2ccc3ncnc(NCc4cccs4)c3c2)c1 | 117 |
| CS(=O)(=O)c1ncc(Cl)c(C(=O)Nc2ccc(OC(F)F)cc2)n1 | 91.4 |
| CC(=O)OC1CCC2(C)C(CCC3C4CC=C(C(C)=O)C4(C)OC(=O)CC32)C1 (configuration not stated) | 99.2 |
| COc1ccc(-c2cnc(N)nc2-c2ccc(OC)cc2O)cc1 | 112 |
| C=C(C)[C@@H]1CCC2(C(=O)O)CC[C@]3(C)[C@H](CC[C@@H]4[C@@]5(C)CCC(=O)C(C)(C)[C@@H]5CC[C@]43C)[C@@H]12 (some centres not stated) | 86.7 |
| O=S(=O)(CC(CN1CCCC1)N1CCCC1)c1ccc2ccccc2c1 (configuration not stated) | 96.4 |
| Oc1ccc(Br)cc1-c1nc2cnccn2c1NC1CCCC1 | 101 |
| O=C1NCCc2c1[nH]c1c(Cl)ccc(Cl)c21 | 101 |
| COc1cccc(NC(=O)CN(C)CC(=O)Nc2ccc(C)c([N+](=O)[O-])c2)c1 | 80.7 |
| COc1cccc(Nc2ncnc3ccc(Br)cc23)c1 | 119 |

Tested on: not listed separately
Test: as above
Conditions: CF bronchial epithelial cells, PAF-induced NFkB reporter inhibition, with PAF, run 2; at 79 µM (top of the series) unless noted

| SMILES | inhibition [%] |
| --- | --- |
| CC(=O)Nc1ccc(-c2ccnc3c2CC(C(=O)NCc2ccco2)O3)cc1 (configuration not stated) | 78 |
| NC(=S)N1OC[C@@H]2COc3ccc4ccccc4c3[C@@H]21 | 105 |
| C=CC[C@@H](CC(=O)N[C@H](CO)Cc1ccccc1)C(=O)NC[C@H](OC(=O)[C@@H](CC=C)Cc1ccc(F)cc1)c1ccccc1 | 108 |
| CCN1CCN(Cc2ccc(NC(=O)c3ccc(C)c(NC(=O)N4CCNC4=O)c3)cc2C(F)(F)F)CC1 | 119 |
| Nc1nccc(SCc2ccc(Cl)cc2Cl)n1 | 74.1 |
| O=C(CC12CC3CC(CC(C3)C1)C2)Nc1nncs1 | 100 |
| Nc1ncc([N+](=O)[O-])c(N2CCCCCC2)n1 | 104 |
| O=C(Nc1ccccc1)Nc1ncc([N+](=O)[O-])s1 | 96.7 |
| COc1cccc(-c2ccc3ncnc(NCc4cccs4)c3c2)c1 | 99.9 |
| CS(=O)(=O)c1ncc(Cl)c(C(=O)Nc2ccc(OC(F)F)cc2)n1 | 90.1 |
| CC(=O)OC1CCC2(C)C(CCC3C4CC=C(C(C)=O)C4(C)OC(=O)CC32)C1 (configuration not stated) | 104 |
| COc1ccc(-c2cnc(N)nc2-c2ccc(OC)cc2O)cc1 | 102 |
| C=C(C)[C@@H]1CCC2(C(=O)O)CC[C@]3(C)[C@H](CC[C@@H]4[C@@]5(C)CCC(=O)C(C)(C)[C@@H]5CC[C@]43C)[C@@H]12 (some centres not stated) | 102 |
| O=S(=O)(CC(CN1CCCC1)N1CCCC1)c1ccc2ccccc2c1 (configuration not stated) | 92.7 |
| Oc1ccc(Br)cc1-c1nc2cnccn2c1NC1CCCC1 | 97.8 |
| O=C1NCCc2c1[nH]c1c(Cl)ccc(Cl)c21 | 113 |
| COc1cccc(NC(=O)CN(C)CC(=O)Nc2ccc(C)c([N+](=O)[O-])c2)c1 | 101 |
| COc1cccc(Nc2ncnc3ccc(Br)cc23)c1 | 105 |

Biological target: Tumor necrosis factor receptor superfamily member 10B (Homo sapiens) (UniProt O14763)
Test: viability loss of caspase-8 NB7 cells with TRAIL – with/without TRAIL, luminescence panel, confirmation (AID 651596)
Conditions: NB7 neuroblastoma + caspase-8, TRAIL sensitization, NB7 Caspase-8, with TRAIL, mean of runs, at 10 µM, stronger effect = higher value

Sequence of Tumor necrosis factor receptor superfamily member 10B (Homo sapiens) (O14763 whole entry, looked up): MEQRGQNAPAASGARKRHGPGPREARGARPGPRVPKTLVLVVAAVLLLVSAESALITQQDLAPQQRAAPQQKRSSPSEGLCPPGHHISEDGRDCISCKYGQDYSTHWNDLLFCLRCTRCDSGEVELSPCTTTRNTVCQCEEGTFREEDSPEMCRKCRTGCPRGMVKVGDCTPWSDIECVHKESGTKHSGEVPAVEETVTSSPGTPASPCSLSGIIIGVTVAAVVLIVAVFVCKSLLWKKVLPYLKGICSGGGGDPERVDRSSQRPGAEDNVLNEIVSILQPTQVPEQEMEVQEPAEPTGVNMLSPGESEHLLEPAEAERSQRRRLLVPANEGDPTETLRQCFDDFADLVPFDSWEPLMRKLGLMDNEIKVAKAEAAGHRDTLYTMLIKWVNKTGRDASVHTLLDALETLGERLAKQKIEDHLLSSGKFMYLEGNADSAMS

| SMILES | activity [%] |
| --- | --- |
| CCOC(=O)c1c(C)[nH]c(C(=O)OCC(=O)Nc2sccc2C(N)=O)c1C | 69.8 |
| Cc1nn(C(C)(C)C)c(C)c1/C=N/OC(=O)Nc1ccc(Cl)cc1 | 94.2 |
| COC(=O)c1c(NC(=O)c2ccc([N+](=O)[O-])o2)sc2c1CCN(C(C)C)C2 | 46.9 |
| Cc1noc(-c2ccc(Cl)cc2)c1C(=O)O/N=C(\N)c1ccc(C(C)(C)C)cc1 | 99.3 |
| COc1cc(NC(=O)c2c(F)c(F)c(F)c(F)c2F)c(OC)cc1Cl | 85.1 |
| CN1CCN(c2ccc(NC(=O)N3CCc4ccccc43)cc2)CC1 | 70.6 |
| CCCCCCCCCCCCCCCC(O)C[N+](C)(C)CCO (configuration not stated) | 95.8 |
| CC(C)(C)C(=O)Nc1cc2nn(-c3ccccc3)nc2cc1Cl | 98.2 |
| Cc1cc(C)c2sc(N(CCCN(C)C)C(=O)c3ccc(S(=O)(=O)N4CCCc5ccccc54)cc3)nc2c1 | 31.6 |
| N/C(=N\OC(=O)c1ccccc1)C(C(=O)NOC(=O)c1ccccc1)C1CCCCC1 (configuration not stated) | 97.6 |
| Nc1nc(CCl)nc(Nc2cccc3ccccc23)n1 | 99.8 |
| COCCn1c(C)cc(C2=NNC(=NC3CC3)SC2)c1C | 91.5 |
| Cc1ccc2sc(N(CCCN(C)C)C(=O)c3ccc(S(=O)(=O)N(C)Cc4ccccc4)cc3)nc2c1C | 44 |
| Cc1cc2sc3ccc(C#CC4(O)CCCCC4)cc3c(=O)c2cc1C | 91.2 |
| CCn1c(C)cc(C(=O)COC(=O)c2ccccc2[N+](=O)[O-])c1C | 94.7 |
| O=C(NC1CCCCC1)C(c1cccnc1)N(C(=O)CCl)c1cccc(Cl)c1 (configuration not stated) | 99.3 |
| Cc1ccc(N(Cc2cc(=O)[nH]c3ccccc23)C(=O)CCl)c(C)c1 | 96.8 |
| COC(=O)C1=C(C)N(Cc2ccccc2)C(=NCCc2c[nH]c3ccccc23)N[C@H]1c1cccc(C(F)(F)F)c1 | 17.3 |
| O=C(Nc1ccccc1)NN(C(=O)CCl)c1ccccc1 | 98.3 |
| O=C(CCl)N1N=C(c2ccco2)CC1c1cccs1 (configuration not stated) | 98.5 |
| CCCN(CC(=O)Nc1ccccc1C)C(=O)CCl | 97.8 |
